From PubChem BioAssay AID1671190 (National Center for Advancing Translational Sciences (NCATS), 2021)
Several values for one entry are separate records, joined by “and”; a condition that tells them apart may be missing. Identical values can stand only once. In all, about 580,000 compounds went through this assay and about 6,100 (1.1%) were called active. Not shown: some 15% with an inconclusive outcome. Shown is part of a subset that was picked to be rich in actives. Entries that show only a call come without a potency. Unmarked numbers belong to inactive results. Calls follow the shape of the dose curve; as a rule, active = well fitted inhibition curve with a large enough effect; inconclusive = small, poorly fitted or top-dose-only effect, or another doubt; inactive = no such curve, though single readings can be large or run the other way.

biological target: Polyunsaturated fatty acid lipoxygenase ALOX12 (Homo sapiens) (UniProt P18054); test: Primary qHTS assay for inhibitors of human arachidonate 12S-lipoxygenase (ALOX12): Round 2; details: purified 12hLO, xylenol orange hydroperoxide absorbance; series mostly up to 108 µM
Sequence (P18054 whole entry, looked up): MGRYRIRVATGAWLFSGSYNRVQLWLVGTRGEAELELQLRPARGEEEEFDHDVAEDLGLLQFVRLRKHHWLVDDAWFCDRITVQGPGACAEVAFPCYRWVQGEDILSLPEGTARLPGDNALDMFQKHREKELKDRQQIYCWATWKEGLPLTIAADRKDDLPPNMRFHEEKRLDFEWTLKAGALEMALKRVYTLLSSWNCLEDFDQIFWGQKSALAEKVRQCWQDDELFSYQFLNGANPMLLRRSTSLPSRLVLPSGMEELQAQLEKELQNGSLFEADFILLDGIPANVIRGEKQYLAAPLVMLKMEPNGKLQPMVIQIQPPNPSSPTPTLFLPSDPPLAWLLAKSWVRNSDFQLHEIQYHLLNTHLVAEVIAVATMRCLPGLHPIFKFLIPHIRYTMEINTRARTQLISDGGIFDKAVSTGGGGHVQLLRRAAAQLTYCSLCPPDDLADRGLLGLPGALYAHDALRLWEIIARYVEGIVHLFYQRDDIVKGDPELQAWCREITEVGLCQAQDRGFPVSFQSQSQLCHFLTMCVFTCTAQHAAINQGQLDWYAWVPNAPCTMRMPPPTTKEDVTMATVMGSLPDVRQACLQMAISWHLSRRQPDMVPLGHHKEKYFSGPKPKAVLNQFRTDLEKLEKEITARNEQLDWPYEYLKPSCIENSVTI
How it was run: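 Purified human 12hLO (150 nM final) in 25 mM Hepes, 0.01% Triton X-100, pH 7.0 was preincubated 15 min at room temperature with compound. Then 40 uM arachidonic acid was added, 30 min. Hydroperoxide was read by Fe-XO absorbance ratio 573/405 nm.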
Potency is read from the fitted curve at half-maximal effect.

Structure (SMILES) | Potency | activity change, negative = inhibition
CC(Oc1ccc(-c2ccccc2)cc1)C(N)=O (configuration not stated) | inactive | –
COc1ccc(Oc2ccc(NC(=O)Cn3ncc4ccc(OC)c(OC)c4c3=O)cc2)cc1 | inactive | –
Cc1noc(/C=C/c2ccco2)c1S(=O)(=O)N1CCC(C(=O)N2CCc3ccccc32)CC1 | 14.1 µM (active) | –
CC(C)N(C(=O)Cn1c(CN2CCOCC2)nc2ccccc21)c1ccccc1 | inactive | –
O=C(O)c1cccc(-c2ccccn2)c1 | – | 6.18% [at 12.5 µM] and -0.515% [at 12.5 µM]
Cc1oc(C)c2c(=O)cc(-c3ccc4c(c3)OCO4)cc(OC(=O)c3ccc(Cl)cc3)c12 | inactive | –
CCC(CC)C(=O)Nc1ccc(S(=O)(=O)Nc2nccs2)cc1 | inactive | –
Cc1ccc(S(=O)(=O)N(CC(=O)Nc2cccnc2)c2ccc(Br)cc2)cc1 | 22.4 µM (active) | –
CN(CCCNC1CCC2(CCNCC2)CC1)c1ccccc1 | 10 µM (active) | –
COc1ccc2nc(SC3CC(=O)N(c4ccc(F)cc4)C3=O)nc(C)c2c1 (configuration not stated) | inactive | –
CC1(C(=O)NS(=O)(=O)C2CC2)CCCN(C(=O)CSc2ccccc2)C1 (configuration not stated) | inactive | –
O=[N+]([O-])c1ccc(Oc2ccc3ccncc3c2)cc1C(F)(F)F | inactive | –
O=C(NCC1CCOCC1)C1COc2ccccc2O1 (configuration not stated) | inactive | –
C=CCn1c(-n2nc(CC)cc2CC)nc2c1c(=O)n(C)c(=O)n2C | inactive | –
COc1cc(C(=O)Nc2ccc(C(=O)O)cc2)c2ccccc2n1 | inactive | –
CCCC(=O)C1C(=O)CC(c2ccc(OC)c(OC)c2)CC1=O (configuration not stated) | inactive | –
CCCCCCN1CCN(C2CN(Cc3cn(Cc4ccc(F)cc4)nn3)S(=O)(=O)C2)CC1 (configuration not stated) | inactive | –
COc1ccc(C2CC(=O)c3cnc4c(c3C2)c(=O)[nH]c(=O)n4CCC(C)C)cc1 (configuration not stated) | inactive | –
COc1c(CNCc2cccnc2N2CCOCC2)c(C)nn1C | inactive | –
Fc1ccc(N/N=C/c2cccc(/C=N/Nc3ccc(F)cc3F)c2)c(F)c1 | inactive | –
CCc1nnc(NC(=O)COc2ccc3c(C)cc(=O)oc3c2)s1 | inactive | –
C/C(=N\NC(=S)NCc1ccccc1)C1CCCCC1 | 39.8 µM (active) | –
COc1ccc(C(=O)NC(=S)NNC(=O)c2c(-c3ccccc3)noc2C)cc1 | 35.5 µM (active) | –
COc1ccc(/C=C/C2=CC(C)(C)NC(=S)N2)c(OC)c1 | 39.8 µM (active) | –
O=C(Nc1ccccc1)Nc1cc(S(=O)(=O)N2CCOCC2)ccc1NCC1CCCO1 (configuration not stated) | inactive | –
CCN(CC)S(=O)(=O)c1ccc2c(c1)c(=O)n(CC(=O)N1CCCCCC1)c(=O)n2C | inactive | –
COc1ccccc1N1CCN(C(=O)C2CCN(S(=O)(=O)c3c(C)noc3/C=C/c3ccc(C)cc3)CC2)CC1 | inactive | –
